Here are results for 8 molecules from PubChem BioAssay (NCATS).

Several values for one entry are separate records, joined by “and”; a condition that tells them apart may be missing. Equal entries are not always repeated. Inconclusive results are not listed. Activity calls are given as the source filed them. Unless noted, calls come from the whole dose curve; as a rule, active = well fitted curve in the direction sought with a large enough effect; inconclusive = small, poorly fitted or top-dose-only effect, or another doubt; inactive = no such curve, though single readings can be large; an effect the other way counts as inactive or inconclusive.

The target of test [1] is Catechol O-methyltransferase (Homo sapiens) (UniProt P21964). The experiment in a line: Confirmatory Screen for Target Class Profiling of Small Molecule Inhibitors of Methyltransferases (AID 1745852; calls by dose curve; for activity change, negative = inhibition: % is set by controls: 0 for no effect and ±100 for the full control effect). To be noted: MTase-Glo luminescence, SAH detection, recombinant enzyme; measured here: COMT max response; stronger effect = lower value.
Sequence of Catechol O-methyltransferase (Homo sapiens) (P21964 whole entry, looked up): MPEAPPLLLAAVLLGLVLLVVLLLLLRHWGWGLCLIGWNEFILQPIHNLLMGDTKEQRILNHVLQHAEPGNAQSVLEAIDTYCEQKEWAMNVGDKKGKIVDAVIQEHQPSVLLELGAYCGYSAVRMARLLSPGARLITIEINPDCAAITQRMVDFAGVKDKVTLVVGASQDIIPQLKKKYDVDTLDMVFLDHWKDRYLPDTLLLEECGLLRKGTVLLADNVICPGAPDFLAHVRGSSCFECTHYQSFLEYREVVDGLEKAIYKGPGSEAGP
In test [2] the target is Guanidinoacetate N-methyltransferase (Homo sapiens) (UniProt Q14353). The test is described as above. To be noted: MTase-Glo luminescence, SAH detection, recombinant enzyme; activity change, negative = inhibition: at 57.3 µM (top of the series); series mostly up to 57.3 µM.
Test [3] addresses Nicotinamide N-methyltransferase (Homo sapiens) (UniProt P40261). Described as above. To be noted: MTase-Glo luminescence, SAH detection, recombinant enzyme; measured here: NNMT max response; stronger effect = lower value.
For test [4], the target named is Phenylethanolamine N-methyltransferase (Homo sapiens) (UniProt P11086). The test is described as above. To be noted: MTase-Glo luminescence, SAH detection, recombinant enzyme; measured here: PNMT max response; stronger effect = lower value.
Sequence of Phenylethanolamine N-methyltransferase (Homo sapiens) (P11086 whole entry, looked up): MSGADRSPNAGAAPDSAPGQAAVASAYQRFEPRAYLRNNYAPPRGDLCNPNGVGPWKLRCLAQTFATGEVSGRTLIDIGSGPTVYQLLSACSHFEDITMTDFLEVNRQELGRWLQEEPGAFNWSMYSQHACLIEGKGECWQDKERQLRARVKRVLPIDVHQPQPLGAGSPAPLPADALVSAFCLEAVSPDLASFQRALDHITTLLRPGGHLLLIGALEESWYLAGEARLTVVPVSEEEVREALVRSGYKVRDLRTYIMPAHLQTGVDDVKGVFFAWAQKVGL
The target of test [5] is Calcium and integrin-binding protein 1 (Homo sapiens) (UniProt Q99828). The test is described as follows: Primary qHTS for Identification of Calcium Integrin Binding Protein 1 (CIB1) Competitor (AID 1508620).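 Note: GST tagged CIB1 binding a fluorescein labelled alphaIIb integrin peptide tracer; top concentration of the series differs between compounds; % is set by controls: 0 for no effect and ±100 for the full control effect.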 The conditions noted are these: CIB1-GST / FITC-alphaIIb peptide fluorescence polarization; series mostly up to 57.7 µM. In a few lines: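 CIB1-GST (1 uM final) and compound incubated 15 min at room temperature before adding FITC-alphaIIb peptide tracer (100 nM final). Competition for binding read by fluorescence polarization (ex 480, em 540) after another 15 min at room temperature.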
Sequence of Calcium and integrin-binding protein 1 (Homo sapiens) (Q99828 whole entry, looked up): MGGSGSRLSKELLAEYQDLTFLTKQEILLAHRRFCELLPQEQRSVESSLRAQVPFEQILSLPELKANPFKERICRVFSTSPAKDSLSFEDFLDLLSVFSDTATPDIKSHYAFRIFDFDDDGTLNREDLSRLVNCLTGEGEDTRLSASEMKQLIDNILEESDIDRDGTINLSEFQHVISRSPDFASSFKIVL
A general note: qHTS replaces the single test concentration by a dilution series.

Test [6] has as its target Cytochrome P450 2D6 (Homo sapiens) (UniProt P10635). The experiment in a line: Cytochrome P450 family 2 subfamily D member 6 (CYP2D6) small molecule antagonists: luciferase biochemical (cell-free) qHTS assay (AID 1645840; active = well fitted curve in the direction sought with a large enough effect in the repeat runs; an effect the other way counts as inactive or inconclusive; note: potency is the fitted concentration of half-maximal effect; nearly all actives have a fitted effect of over 55% in size). The conditions noted are these: P450-Glo CYP2D6 enzyme, luciferin luminescence, 1 h; series mostly up to 57.4 µM. Summed up: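 P450-Glo CYP2D6 system: proluciferin substrate converted by enzyme to luciferin, read by luminescence proportional to activity. Enzyme-substrate mix with compound 10 min at room temperature, then NADPH regeneration 1 h before detection reagent.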

Test [7] concerns the target Cytochrome P450 2C9 (Homo sapiens) (UniProt P11712). The experiment in a line: Cytochrome P450 family 2 subfamily C member 9 (CYP2C9) small molecule antagonists: luciferase biochemical (cell-free) qHTS assay (AID 1645842; active = well fitted curve in the direction sought with a large enough effect in the repeat runs; an effect the other way counts as inactive or inconclusive; note: nearly all actives have a fitted effect of over 55% in size; note: potency is the fitted concentration of half-maximal effect). The conditions noted are these: P450-Glo CYP2C9 enzyme assay, luciferin luminescence; series mostly up to 57.4 µM. Summed up:
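P450-Glo CYP2C9 system: proluciferin substrate with enzyme in mix containing 0.4% BSA, 10 min at room temperature, then NADPH regeneration solution added and incubated 1 h at 37C. Detection reagent stopped reaction; luminescence read after 20 min as RLU.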

Test [8] is described as follows: Primary qHTS for inhibitors of nuclear receptor binding SET domain protein 2 (NSD2) in an isogenic RCH-ACV NSD2 p.E1099K mutant (9B) (AID 1645876). Note: potency is the fitted concentration of half-maximal effect; nearly all actives have a fitted effect of over 70% in size. To be noted: RCH-ACV NSD2 E1099K (9B) viability, CellTiter-Glo, 72 h; series mostly up to 44.9 µM.
Test [9] can be described thus: Primary qHTS for inhibitors of nuclear receptor binding SET domain protein 2 (NSD2) in an RCH-ACV wild type WT cells (2C) (AID 1645877). Note: potency is the fitted concentration of half-maximal effect; nearly all actives have a fitted effect of over 70% in size. The conditions noted are these: RCH-ACV (leukaemia line) NSD2 WT (2C) viability, CellTiter-Glo, 72 h; series mostly up to 44.9 µM.
Test [10] is described as follows: Primary qHTS for small molecule stabilizers of the endoplasmic reticulum resident proteome: Secreted ER Calcium Modulated Protein (SERCaMP) assay (AID 1508630). Note: % is set by controls: 0 for no effect and ±100 for the full control effect. The conditions noted are these: SH-SY5Y GLuc-SERCaMP (Gaussia luciferase released on ER calcium loss) secretion, thapsigargin, luminescence; series mostly up to 38.4 µM. Summed up: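 The SH-SY5Y reporter protocol was run at 3 concentrations up to 38.3 uM (primary) or 11 concentrations (follow-up): 16 h compound, 100 nM thapsigargin for 4 h, then extracellular luciferase luminescence.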

The nature of test [11]: NCATS anti-infectives library activity on HEK293 viability as a counter-qHTS vs the C. elegans viability qHTS (AID 1745854). Note: % is set by controls: 0 for no effect and ±100 for the full control effect. To be noted: HEK293 viability counter-screen; series mostly up to 41.8 µM. In a few lines: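 CellTiter-Glo luminescence, read on a CCD imager, scored viability of HEK293 cells after 24 hr compound exposure at 37C. Library tested in several concentrations, 1:5 steps, up to 41.7 uM; digitonin served as control.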

Sequence of Nicotinamide N-methyltransferase (Homo sapiens) (P40261 whole entry, looked up): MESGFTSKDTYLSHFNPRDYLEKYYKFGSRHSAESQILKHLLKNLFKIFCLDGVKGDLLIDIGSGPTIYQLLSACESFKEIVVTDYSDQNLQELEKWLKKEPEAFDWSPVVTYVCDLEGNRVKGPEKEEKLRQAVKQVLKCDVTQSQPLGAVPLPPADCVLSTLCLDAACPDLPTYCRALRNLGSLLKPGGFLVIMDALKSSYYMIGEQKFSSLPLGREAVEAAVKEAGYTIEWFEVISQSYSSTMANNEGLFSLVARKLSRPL
Sequence of Cytochrome P450 2C9 (Homo sapiens) (P11712 whole entry, looked up): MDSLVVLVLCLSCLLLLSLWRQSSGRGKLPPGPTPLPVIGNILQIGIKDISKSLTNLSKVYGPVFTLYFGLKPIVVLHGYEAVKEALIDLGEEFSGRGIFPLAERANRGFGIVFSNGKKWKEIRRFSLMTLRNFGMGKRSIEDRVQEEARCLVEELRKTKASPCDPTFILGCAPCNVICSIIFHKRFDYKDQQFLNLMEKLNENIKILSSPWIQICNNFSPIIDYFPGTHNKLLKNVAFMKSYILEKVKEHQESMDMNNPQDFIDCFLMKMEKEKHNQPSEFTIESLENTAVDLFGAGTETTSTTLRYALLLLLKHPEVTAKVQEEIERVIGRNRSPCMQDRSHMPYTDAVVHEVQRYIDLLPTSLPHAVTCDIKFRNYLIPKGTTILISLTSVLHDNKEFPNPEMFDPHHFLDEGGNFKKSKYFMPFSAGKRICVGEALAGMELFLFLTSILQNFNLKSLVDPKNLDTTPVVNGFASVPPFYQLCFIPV
Sequence of Cytochrome P450 2D6 (Homo sapiens) (P10635 whole entry, looked up): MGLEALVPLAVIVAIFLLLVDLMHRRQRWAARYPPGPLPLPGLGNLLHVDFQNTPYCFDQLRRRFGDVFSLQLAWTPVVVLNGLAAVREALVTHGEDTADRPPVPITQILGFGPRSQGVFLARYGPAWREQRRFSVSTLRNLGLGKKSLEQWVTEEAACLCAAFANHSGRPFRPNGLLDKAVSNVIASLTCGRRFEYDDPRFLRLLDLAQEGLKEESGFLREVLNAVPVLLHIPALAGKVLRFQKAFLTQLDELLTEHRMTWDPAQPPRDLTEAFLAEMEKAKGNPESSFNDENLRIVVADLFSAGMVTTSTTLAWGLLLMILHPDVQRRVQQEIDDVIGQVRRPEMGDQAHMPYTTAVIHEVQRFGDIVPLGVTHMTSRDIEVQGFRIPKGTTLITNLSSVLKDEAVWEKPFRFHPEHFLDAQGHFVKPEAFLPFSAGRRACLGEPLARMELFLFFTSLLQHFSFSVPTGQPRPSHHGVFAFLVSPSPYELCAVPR

On to `CCN(CC)Cc1ccc2cc(COC(=O)Nc3ccc(C(=O)NO)cc3)ccc2c1`, for which the values for the activity in [1], in test [3] and in test [4] were 0%, -7.87% and -6.29%, respectively. The activity change, negative = inhibition in test [2] was -6.61%.
On to `c1cc(N[C@@H]2CCNC2)nc(-c2cnc3ccc(-c4cn[nH]c4)cn23)c1`, for which the activity in test [1] was -4.23%; in [3] it was -7.42%; in test [4] it was -12.3%. The Potency result in test [2] is “inactive”.
With `CC1=C(C(=O)Nc2cc3cn[nH]c3cc2F)C(c2ccc(Cl)cc2F)N=C(c2ccnc(Cl)c2)N1` (centres undefined), the Potency entry in [5] is “inactive”. Also, the Potency in test [6] was 6.74 µM (active); in test [7], 3.79 µM (active); in test [8], 5.78 µM (active) and 9.34 µM (active); in test [9] it was 2.58 µM (active) and 4.17 µM (active).
For the molecule `COc1cccc2c1C(=O)c1c(O)c3c(c(O)c1C2=O)C[C@@](O)(C(=O)CO)C[C@H]3O[C@H]1C[C@H](N)[C@H](O)[C@H](C)O1`, in test [10], the outcome was “inactive”.
`CCNC(=O)c1cc2c(-c3cc(OCCN4CCCC4)c(Cl)cc3Cl)nc(N)nc2s1`: the Potency entry in test [5] is “inactive”. The Potency in test [8] and in test [9] was 512 nM (active) throughout.
Consider `Nc1ccn(C[C@@H](CO)OCP(=O)(O)O)c(=O)n1`, for which the Potency result in test [5] was “inactive”. The activity change, negative = cytotoxicity in test [11] was 2.29% [at 8.35 µM] (inactive).
Take `CC(C)(O)CC[C@@H](O)[C@](C)(O)[C@H]1CC[C@@]2(O)C3=CC(=O)[C@@H]4C[C@@H](O)[C@@H](O)C[C@]4(C)[C@@H]3CC[C@]12C`: in [10], the outcome is “inactive”.
Take `CN1CCc2c(c3ccccc3n2Cc2ccc(C(=O)NO)cc2)C1`: the Potency result in [5] and in [7] was “inactive” throughout. Further, the Potency is 7.56 µM (active) in test [6]; 16.3 µM (active) and 18.6 µM (active) in test [8]; 11.5 µM (active) and 16.6 µM (active) in test [9]. The activity in test [1] is 0%; in test [3] it was -7.28%; in test [4], -22.2%. Besides, in test [2], the activity change, negative = inhibition is -3.04%.
